# PubChem BioAssay
# Inconclusive results are not listed. Activity calls are given as the source filed them.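 The calls were made as follows, unless noted: active = normalized viability below 100% at a tested concentration; inactive = the rest.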
# Tests used:
# [1] = viability loss in pontine glioma line – cell-based, SU-DIPG-XVII, MIPE5.0, CellTiter-Glo, qHTS, dose response (AID 1347060; cut-off not given, nearly all actives have AC50 up to about 26 µM); conditions: CellTiter-Glo ATP luminescence
# [2] = viability loss in pontine glioma line – cell-based, SU-DIPG-XIII, MIPE4.0, CellTiter-Glo, qHTS, dose response (AID 1347061; cut-off not given, nearly all actives have AC50 up to about 37 µM;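 also: cells exposed to compound for 48 hours before readout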); conditions: CellTiter-Glo ATP luminescence
# [3] = viability loss in pontine glioma line – cell-based, JHH-DIPG-1, MIPE4.0, CellTiter-Glo, qHTS, dose response (AID 1347062; cut-off not given, nearly all actives have AC50 up to about 27 µM); conditions: JHH-DIPG-1 viability, CellTiter-Glo ATP luminescence
# [4] = viability loss in pontine glioma line – cell-based, SU-DIPG-IV, MIPE4.0, CellTiter-Glo, qHTS, dose response (AID 1347063; cut-off not given, nearly all actives have AC50 up to about 30 µM;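 also: compound exposure lasted 48 hours before the viability readout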); conditions: CellTiter-Glo ATP luminescence
# [5] = viability loss in pontine glioma line – cell-based, SU-DIPG-XIII, MIPE5.0, CellTiter-Glo, qHTS, dose response (AID 1347064; cut-off not given, nearly all actives have AC50 up to about 23 µM); conditions: CellTiter-Glo ATP luminescence
# [6] = growth inhibition of DIPG cells – cell-based, MIPE5.0 library, qHTS (AID 1347068; cut-off not given, nearly all actives have IC50 up to about 30 µM); conditions: SU-DIPG-XXV viability
# [7] = viability loss with induced miR-34 in A549 – imaging, A549 dox-inducible miR-34, nuclei and caspase counts, primary screen (AID 1347080;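 active = compounds whose cell count with miR-34 switched on is under 0.7 times the count with it off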); conditions: A549 miR-34 inducible, Hoechst nuclei count, 48 h
# [8] = compounds altering HSF1 focus formation in cells – imaging, Selleck Cancer Library (AID 1347162; in the data active = plate-normalised HSF1 focus index below about 0.46); conditions: human cells, HSF1 nuclear foci imaging, at 10 µM; SSMD: measured here: HSF1 foci SSMD mean; cell count: measured here: cell number; plate-normalised HSF1 focus index: stronger effect = lower value
# [9] = MELAS cybrid and Rieske KO viability enhancers – cell-based, MELAS cybrids, Rieske KO mouse fibroblasts, CellTiter-Glo, primary screen (AID 1508586;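 active = mean z-score across replicates of 1.96 or higher in either the MELAS or the Rieske mutant cell line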;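 also: z relative to plate mean and SD of compound and empty wells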); conditions: low glucose
# [10] = drug combination growth inhibition, ovarian cancer – cell-based, oncology-focused library, rucaparib conditional, profiling panel (AID 1508598); conditions: patient-derived ovarian cancer cells, CellTiter-Glo viability, 144 h, stronger effect = lower value
smiles,measurement,setting,value
CNC(=O)c1ccc(C)c(-n2c(C)cc(OCc3ccc(F)cc3F)c(Br)c2=O)c1,outcome,[1],inactive
same,outcome,[2],inactive
same,outcome,[3],inactive
same,outcome,[4],inactive
same,outcome,[5],inactive
same,outcome,[6],inactive
same,fold change,"[7]; stronger effect = lower value, cell number ratio, induced over uninduced",0.88 (inactive)
same,fold change,[7]; measured here: relative caspase fold change +Dox/-Dox,0.999
same,cell count,"[7]; measured here: total cells with miR-34 induction, stronger effect = lower value",7360
same,cell count,[7]; measured here: total cells without miR-34 induction,8370
same,SSMD,[8],3.49
same,cell count,[8],7630
same,plate-normalised HSF1 focus index,[8],1.22 (inactive)
same,z-score,"[9]; MELAS cybrid survival, CellTiter-Glo 48 h, stronger effect = higher value",-0.398 (inactive)
same,z-score,"[9]; Rieske KO mouse fibroblast survival, CellTiter-Glo 72 h",-1.25
same,viability,"[10]; at 0.000305 µM, OCI-C5x cells, with rucaparib 10 µM, 100% = cells with rucaparib alone",104% (inactive)
same,viability,"[10]; at 0.000305 µM, OCI-C5x cells, without rucaparib",124% (inactive)
same,viability,"[10]; at 0.000305 µM, OCI-P5x cells, with rucaparib 20 µM, 100% = cells with rucaparib alone",115% (inactive)
same,viability,"[10]; at 0.000305 µM, OCI-P5x cells, without rucaparib",115% (inactive)
same,viability,"[10]; at 0.00122 µM, OCI-C5x cells, with rucaparib 10 µM, 100% = cells with rucaparib alone",110% (inactive)
same,viability,"[10]; at 0.00122 µM, OCI-C5x cells, without rucaparib",124% (inactive)
same,viability,"[10]; at 0.00122 µM, OCI-P5x cells, with rucaparib 20 µM, 100% = cells with rucaparib alone",107% (inactive)
same,viability,"[10]; at 0.00122 µM, OCI-P5x cells, without rucaparib",105% (inactive)
same,viability,"[10]; at 0.00488 µM, OCI-C5x cells, with rucaparib 10 µM, 100% = cells with rucaparib alone",105% (inactive)
same,viability,"[10]; at 0.00488 µM, OCI-C5x cells, without rucaparib",102% (inactive)
same,viability,"[10]; at 0.00488 µM, OCI-P5x cells, with rucaparib 20 µM, 100% = cells with rucaparib alone",112% (inactive)
same,viability,"[10]; at 0.00488 µM, OCI-P5x cells, without rucaparib",111% (inactive)
same,viability,"[10]; at 0.0195 µM, OCI-C5x cells, with rucaparib 10 µM, 100% = cells with rucaparib alone",97.8% (active)
same,viability,"[10]; at 0.0195 µM, OCI-C5x cells, without rucaparib",113% (inactive)
same,viability,"[10]; at 0.0195 µM, OCI-P5x cells, with rucaparib 20 µM, 100% = cells with rucaparib alone",114% (inactive)
same,viability,"[10]; at 0.0195 µM, OCI-P5x cells, without rucaparib",107% (inactive)
same,viability,"[10]; at 0.0781 µM, OCI-C5x cells, with rucaparib 10 µM, 100% = cells with rucaparib alone",101% (inactive)
same,viability,"[10]; at 0.0781 µM, OCI-C5x cells, without rucaparib",106% (inactive)
same,viability,"[10]; at 0.0781 µM, OCI-P5x cells, with rucaparib 20 µM, 100% = cells with rucaparib alone",108% (inactive)
same,viability,"[10]; at 0.0781 µM, OCI-P5x cells, without rucaparib",108% (inactive)
same,viability,"[10]; at 0.313 µM, OCI-C5x cells, with rucaparib 10 µM, 100% = cells with rucaparib alone",90.4% (active)
same,viability,"[10]; at 0.313 µM, OCI-C5x cells, without rucaparib",119% (inactive)
same,viability,"[10]; at 0.313 µM, OCI-P5x cells, with rucaparib 20 µM, 100% = cells with rucaparib alone",112% (inactive)
same,viability,"[10]; at 0.313 µM, OCI-P5x cells, without rucaparib",112% (inactive)
same,viability,"[10]; at 1.25 µM, OCI-C5x cells, with rucaparib 10 µM, 100% = cells with rucaparib alone",91.7% (active)
same,viability,"[10]; at 1.25 µM, OCI-C5x cells, without rucaparib",112% (inactive)
same,viability,"[10]; at 1.25 µM, OCI-P5x cells, with rucaparib 20 µM, 100% = cells with rucaparib alone",110% (inactive)
same,viability,"[10]; at 1.25 µM, OCI-P5x cells, without rucaparib",108% (inactive)
same,viability,"[10]; at 5 µM, OCI-C5x cells, with rucaparib 10 µM, 100% = cells with rucaparib alone",123% (inactive)
same,viability,"[10]; at 5 µM, OCI-C5x cells, without rucaparib",129% (inactive)
same,viability,"[10]; at 5 µM, OCI-P5x cells, with rucaparib 20 µM, 100% = cells with rucaparib alone",110% (inactive)
same,viability,"[10]; at 5 µM, OCI-P5x cells, without rucaparib",105% (inactive)
